This is a sample that favours compounds with a hit; in the whole collection about 6.6% have one here.
Gli-Sufu block = Gli-Sufu pathway antagonism; Sufu-KO-LIGHT fibroblasts, Gli luciferase reporter luminescence; inhibition, % at 5 µM; 340,000 compounds, 0.74% hits; AID 588413;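 active means inhibition above about 55%, limit read from the data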
Beta cell apopt = beta cell apoptosis inhibition; INS-1E cytokine-induced death, ATP luminescence, 48 h; percent of positive-control rescue, neutral wells zero; protection from apoptosis, % (no concentration beside the values); 300,000 compounds, 0.8% hits; AID 435005;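 active means Every replicate reaches about 75%, or at least half do and their mean reaches it too, limit read from the data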;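 further: higher means more ATP so stronger rescue from cytokine killing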
MPTP block = inhibitors of mitochondrial permeability transition pore | 360,000 compounds, 1.4% hits | isolated mouse mitochondria, Ca2+ swelling absorbance, 30 min | inhibition, % at 10 µM;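 active means inhibition of 50% or more, scaled per plate between neutral and stimulator controls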
CSC inhib = blocks cancer stem cells; inhibition, % at 7.5 µM; cancer stem cell-like cells viability, luminescence; 300,000 compounds, 1.1% hits; AID 2717; in the data active means inhibition above about 75%; tested in HMLE shEcad cells
NR3A LBD binder = NR3A (human) ligand-binding domain modulation. 340,000 compounds, 2.5% hits. AID 1259313. Tm shift relative to glycine control, % at 25 µM. NR3A LBD differential scanning fluorimetry, Tm shift; 0% = protein alone, 100% = glycine-bound protein;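 active means melting temperature shift of at least 10% of the positive control shift, at one fixed dose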
Mdm2-MdmX inh = inhibitors of human Mdm2/MdmX interaction; O15151+Q00987; SaOS-2 split-luciferase Mdm2/MdmX complementation, luminescence; inhibition, % at 8 µM; 330,000 compounds, 3% hits; AID 485346;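 active means inhibition of at least 50% at 8 µM in the primary screen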
Target sequence (O15151 whole entry, looked up): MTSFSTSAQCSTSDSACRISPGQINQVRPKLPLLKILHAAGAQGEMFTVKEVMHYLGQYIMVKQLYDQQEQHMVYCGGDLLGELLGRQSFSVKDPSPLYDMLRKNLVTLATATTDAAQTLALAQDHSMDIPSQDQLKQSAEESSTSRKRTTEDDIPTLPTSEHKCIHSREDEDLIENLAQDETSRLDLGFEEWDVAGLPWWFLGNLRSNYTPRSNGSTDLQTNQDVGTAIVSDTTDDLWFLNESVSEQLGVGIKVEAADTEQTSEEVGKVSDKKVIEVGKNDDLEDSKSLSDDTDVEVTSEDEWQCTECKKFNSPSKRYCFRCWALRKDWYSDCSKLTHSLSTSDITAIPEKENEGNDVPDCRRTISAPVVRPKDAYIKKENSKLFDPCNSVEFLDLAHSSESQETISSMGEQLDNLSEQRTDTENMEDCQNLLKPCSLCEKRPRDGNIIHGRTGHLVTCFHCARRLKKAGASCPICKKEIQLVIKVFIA
Target sequence (Q00987 whole entry, looked up): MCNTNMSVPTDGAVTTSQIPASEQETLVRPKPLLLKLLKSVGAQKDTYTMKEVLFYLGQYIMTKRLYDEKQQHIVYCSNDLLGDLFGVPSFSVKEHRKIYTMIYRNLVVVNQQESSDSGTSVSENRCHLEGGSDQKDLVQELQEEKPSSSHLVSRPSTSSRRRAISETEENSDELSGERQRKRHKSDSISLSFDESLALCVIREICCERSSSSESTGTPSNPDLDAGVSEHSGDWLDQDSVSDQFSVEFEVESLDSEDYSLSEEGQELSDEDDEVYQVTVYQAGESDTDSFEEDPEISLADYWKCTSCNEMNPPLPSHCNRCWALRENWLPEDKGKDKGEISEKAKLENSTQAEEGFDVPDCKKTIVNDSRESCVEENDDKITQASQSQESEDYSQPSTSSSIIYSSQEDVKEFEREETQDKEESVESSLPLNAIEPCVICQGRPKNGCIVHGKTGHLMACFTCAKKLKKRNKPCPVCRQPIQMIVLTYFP
Gli-Sufu confirm = confirmation of Gli-SUFU pathway antagonists; shares compounds with Gli-Sufu block; 2,500 compounds, 40% hits; inhibition, % at 5 µM; Sufu-KO-LIGHT cells, Gli luciferase reporter, luminescence;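 active means mean inhibition at 5 µM reaching about 45%, limit read from the data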
Gli cytotox = cytotoxicity counter-screen for Gli-SUFU antagonists. shares compounds with Gli-Sufu block. Sufu-KO-LIGHT cells cytotoxicity, ATP luminescence. cytotoxicity, % at 5 µM. 2,500 compounds, 32% hits. AID 651994;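 active means mean cytotoxicity at 5 µM above about 25%, limit read from the data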;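 further: cells exposed to compound overnight for roughly 16 to 18 hours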
Wnt3a counter = inhibits Wnt3a reporter, counter-screen for Gli-SUFU antagonists; shares compounds with Gli-Sufu block; Wnt-LIGHT cells, Wnt3a-driven luciferase reporter, luminescence; inhibition, % at 6.25 µM; 2,500 compounds, 20% hits; AID 651995;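 active means mean inhibition above about 25%, limit read from the data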
Each line names hits and unclear results; the compound was inactive in the other large screens (follow-up assays come after a bar, where shown).

CC(OC(=O)c1ccc(Cl)nc1)C(=O)NCc1ccc2c(c1)OCO2 (stereo not drawn)	none
Cc1cc(Nc2ccccc2Br)n2nc(C)nc2n1	none | Gli-Sufu confirm inactive | Gli cytotox inactive | Wnt3a counter inactive
O=C(COc1ccc2c3c(c(=O)oc2c1)CCCC3)NCCCN1CCOCC1	Gli-Sufu block 94 | Gli-Sufu confirm inactive | Gli cytotox inactive | Wnt3a counter inactive
COC(=O)c1c[nH]c2c1-c1cc(C(=O)OCc3ccccc3)n(S(=O)(=O)c3ccc(C)cc3)c1C(=O)C2=O	Gli-Sufu block 55 (no result: Beta cell apopt, CSC inhib, Mdm2-MdmX inh) | Gli-Sufu confirm 76 | Gli cytotox 51 | Wnt3a counter 100
COc1ccc(CC(=O)Nc2ccncc2Cl)cc1	Gli-Sufu block 66, Beta cell apopt 102 | Gli-Sufu confirm 54 | Gli cytotox 26 | Wnt3a counter 31
Cc1ccc(S(C)(=O)=O)cc1C(=O)OCC(=O)N(Cc1ccccc1)Cc1ccccc1	none
O=C(CCCCCn1c(=S)[nH]c2ccc(N3CCOCC3)cc2c1=O)NCc1ccc(Cl)cc1	Gli-Sufu block 83 | Gli-Sufu confirm inactive | Gli cytotox inactive | Wnt3a counter inactive
CCc1ccc(-c2cc(N)n(-c3ccccc3)n2)cc1	none (no result: Beta cell apopt, CSC inhib, Mdm2-MdmX inh)
OCCC1CN(Cc2cc(F)ccc2F)CCN1CCCc1ccccc1 (stereo not drawn)	none | Gli-Sufu confirm inactive | Gli cytotox inactive | Wnt3a counter inactive
CN1CCc2c(sc3c2c(=O)n(-c2ccccc2)c2nnc(SCc4ccc(Cl)cc4)n32)C1	none | Gli-Sufu confirm inactive | Gli cytotox inactive | Wnt3a counter inactive
N#Cc1ccsc1NC(=O)CCN1CCN(C(c2ccccc2)c2ccccc2)CC1	none | Gli-Sufu confirm inactive | Gli cytotox inactive | Wnt3a counter inactive
COCCNC(=O)C12CC3CC(CC(Cl)(C3)C1)C2	none | Gli-Sufu confirm inactive | Gli cytotox inactive | Wnt3a counter inactive
COc1ccc(C(CC(=O)O)NC(=O)COc2ccccc2)cc1 (stereo not drawn)	none | Gli-Sufu confirm inactive | Gli cytotox inactive | Wnt3a counter inactive
Cc1cc(C)nc(Nc2nc(C(N)Cc3ccc(Cl)cc3)cs2)n1 (stereo not drawn)	none (no result: Gli-Sufu block, Beta cell apopt, CSC inhib, NR3A LBD binder, Mdm2-MdmX inh)
COc1cc(OC)c2c(-c3cccc(-c4cccc(C)c4)c3)cc(=O)oc2c1	none (no result: Beta cell apopt, CSC inhib)
COc1ccc(C2=NN(C(=O)CCC(=O)O)C(c3ccccc3OC)C2)cc1 (stereo not drawn)	none
O=c1c2ccccc2c2ccccc2c(=O)n1Cc1cccnc1	Gli-Sufu block 59.0 (no result: NR3A LBD binder) | Gli-Sufu confirm inactive | Gli cytotox inactive | Wnt3a counter inactive
COc1ccc(N2CCN(C(=O)NCc3ccc(OC)c(Cl)c3)CC2)cc1	Gli-Sufu block 56.4 | Gli-Sufu confirm inactive | Gli cytotox inactive | Wnt3a counter inactive
CCC(=O)Nc1nc(CC(=O)Nc2ccccc2OC)cs1	none
COc1ccccc1CNS(=O)(=O)c1ccc(-c2cc(C)no2)cc1	none | Gli-Sufu confirm inactive | Gli cytotox 57 | Wnt3a counter inactive
CCN(CC(=O)NCc1cccs1)C(=O)/C=C/c1cc(Br)ccc1OC(F)F	none | Gli-Sufu confirm inactive | Gli cytotox inactive | Wnt3a counter inactive
S=C1NC[C@H](CC2CCCCC2)N1CC1CCCCC1	Gli-Sufu block 65 | Gli-Sufu confirm inactive | Gli cytotox inactive | Wnt3a counter inactive
COc1cccc(NC(=O)[C@H](NC(=O)[C@@H]2Cc3ccccc3CN2)c2ccccc2)c1	none
CN(C)S(=O)(=O)c1ccc(C(=O)Nc2nnc(-c3cccs3)o2)cc1	none
O=C(c1sc2cccc(Cl)c2c1Cl)N1CCN(CCc2ccccn2)CC1	none
COc1cc(C2C(C#N)=C(C)NC3=C2C(=O)c2ccccc23)cc(OC)c1OC (stereo not drawn)	none | Gli-Sufu confirm 58.0 | Gli cytotox 55.3 | Wnt3a counter inactive
COc1cc(/C=N/NC(=O)c2cc(-c3ccccc3)nc3ccccc23)ccc1O	Gli-Sufu block 59 | Gli-Sufu confirm inactive | Gli cytotox inactive | Wnt3a counter inactive
Cc1nn(Cc2ccc(Cl)cc2)c(C)c1NC(=O)Cn1nc([N+](=O)[O-])c(Cl)c1C	none (no result: Beta cell apopt) | Gli-Sufu confirm inactive | Gli cytotox inactive | Wnt3a counter inactive
Cc1ccc(NC(=O)/C=C/c2ccc([N+](=O)[O-])s2)c(C)c1	Gli-Sufu block 72, Beta cell apopt 106, CSC inhib 107 (no result: Mdm2-MdmX inh) | Gli-Sufu confirm inactive | Gli cytotox inactive | Wnt3a counter 90
COc1ccccc1C(=O)N/C(=C\c1ccc(Br)cc1)C(=O)NCC(=O)O	Gli-Sufu block 97 | Gli-Sufu confirm inactive | Gli cytotox inactive | Wnt3a counter inactive
O=C(Nc1cccnc1Cl)c1cc(-c2ccc(O)cc2)on1	none (no result: Beta cell apopt)
O=C(CCC(=O)c1ccccc1)Nc1ccc(C(=O)O)cc1	Gli-Sufu block 98.8 | Gli-Sufu confirm inactive | Gli cytotox inactive | Wnt3a counter inactive
COCCCNC(=O)c1c(N)n(-c2cccc(S(N)(=O)=O)c2)c2nc3ccccc3nc12	none
COc1ccc(C2=[N+](C)CCn3cccc32)c(OC)c1	Gli-Sufu block 70.5 | Gli-Sufu confirm 47.4 | Gli cytotox inactive | Wnt3a counter inactive
CSc1ccc(C2(O)Cc3cccc[n+]3C2c2ccccc2)cc1 (stereo not drawn)	Gli-Sufu block 56 | Gli-Sufu confirm inactive | Gli cytotox inactive | Wnt3a counter inactive
COc1cc(OC)c(/C=N/NC(=O)COc2cccc3cccnc23)c(OC)c1	Gli-Sufu block 56 | Gli-Sufu confirm inactive | Gli cytotox inactive | Wnt3a counter inactive
O=C(Nc1ccc(C(F)(F)F)cc1-c1ccccc1)c1ccccc1	none
O=S(=O)(Nc1cccnc1)c1cccc(C(F)(F)F)c1	none
COc1ccc(NC(=O)NN2CCN(C)CC2)cc1OC	none
O=C(N/N=C/c1cccc([N+](=O)[O-])c1)C1CC1c1ccccc1 (stereo not drawn)	none
COCCN(Cc1cn(C)nc1-c1ccc(Oc2ccccc2)cc1)C(C)C	Gli-Sufu block 56.7 (no result: Beta cell apopt, CSC inhib) | Gli-Sufu confirm inactive | Gli cytotox inactive | Wnt3a counter inactive
CN(CC(=O)Nc1ccc(N2CCOCC2)cc1)C(=O)CCc1ccccc1Cl	none (no result: Beta cell apopt)
O=C(NCC1CC1)c1ccc2sc([C@@H]3O[C@H](CO)[C@H](O)[C@H](O)[C@H]3O)nc2c1	none (no result: Gli-Sufu block, Beta cell apopt, CSC inhib, NR3A LBD binder, Mdm2-MdmX inh)
CN(C)c1ccc(-c2n(C)c3ccccc3[n+]2C)cc1	Gli-Sufu block 80.4 (no result: Beta cell apopt, CSC inhib) | Gli-Sufu confirm 82.2 | Gli cytotox 35.5 | Wnt3a counter 27.4
Cc1ccc(-c2csc(NCCc3nc4cc(Cl)c(Cl)cc4n3CCCO)n2)cc1	Gli-Sufu block 57 | Gli-Sufu confirm inactive | Gli cytotox 35 | Wnt3a counter inactive
Cc1cc(C)cc(NC(=O)Nc2cccnc2)c1	none (no result: Mdm2-MdmX inh)
Cc1ccc(NC(=S)Nc2ccc(S(=O)(=O)N3CCOCC3)cc2)cc1S(=O)(=O)N1CCOCC1	none | Gli-Sufu confirm inactive | Gli cytotox inactive | Wnt3a counter inactive
COc1ccccc1NS(=O)(=O)c1ccc(NC(=O)c2[nH]nc(OC)c2[N+](=O)[O-])cc1	none
